Tau fluor counter: Counterscreen qHTS for Inhibitors of Tau Fibril Formation, Fluorescence Polarization; actives 0.93% (n = 280,000); AID 1463, 2008; tau K18 P301L Alexa594 fluorescence, heparin fibrillization; Potency, µM (highest dose often 57.7 µM); further: nearly all actives have a fitted effect of over 55% in size
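Human tau K18 P301L (15 uM unlabeled, 0.24 uM Alexa 594-labeled) in 100 mM sodium acetate pH 7 with 20 uM heparin, 6 hr at 37 C. ThT 30 uM added, 1 hr ambient; Alexa 594 FP and total fluorescence read at 555/632 nm.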
Tau fibril ThT: qHTS for Inhibitors of Tau Fibril Formation, Thioflavin T Binding; Microtubule-associated protein tau (Homo sapiens), P10636; recombinant tau K18 P301L (four-repeat tau fragment), heparin-induced fibrillization, ThT fluorescence; Potency, µM (highest dose often 57.4 µM), usual class: inhibitors; actives 2.1% (n = 270,000); AID 1460, 2008; further: nearly all actives have a fitted effect of over 55% in size
Target sequence (P10636 561-689 P618L limits assumed): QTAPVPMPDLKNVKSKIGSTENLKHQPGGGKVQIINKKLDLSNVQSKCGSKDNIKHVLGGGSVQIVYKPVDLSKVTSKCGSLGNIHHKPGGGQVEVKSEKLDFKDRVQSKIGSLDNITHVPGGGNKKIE
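In this qHTS, human K18 P301L tau is incubated with compound and heparin for 6 hr at 37 C, and Thioflavin T fluorescence then reports fibril load.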
Tau fibril FP: qHTS for Inhibitors of Tau Fibril Formation, Fluorescence Polarization; AID 1468, 2008; Potency, µM (titrated, usually from 57.7 µM), actives largely listed as inhibitors; Microtubule-associated protein tau (Homo sapiens), P10636; K18 P301L tau heparin fibrillization, Alexa594 FP, 6 h; actives 0.39% (n = 280,000); further: nearly all actives have a fitted effect of over 55% in size
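Recombinant K18 P301L […], labeled with Alexa 594 at 0.24 uM over 15 uM unlabeled; heparin inducer 20 uM final; 37 C, 6 hr; FP endpoint.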
FBPA coupling cs: qHTS Assay for Inhibitors of Fructose-1,6-bisphosphate Aldolase from Giardia Lamblia: Coupling assay counterscreen | coupling enzyme system counterscreen, AmpLite Red fluorescence | activity change, negative = inhibition, % at 58.2 µM, hits read low | actives 0.67% (n = 290,000) | AID 2472, 2010; in the data active means activity change below about -30%
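First, compound is pin-transferred into glyceraldehyde-3-phosphate coupling-enzyme reagent at 57.5 uM final and held 10 min at RT. Next, substrate, coupling system and AmpLite Red are added. After 20 min RT, fluorescence (525/598 nm) is read.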
G9a block: qHTS Assay for Inhibitors of Histone Lysine Methyltransferase G9a | AID 504332, 2011 | Histone-lysine N-methyltransferase EHMT2 (Homo sapiens), Q96KQ7 | G9a H3K9 monomethylation, AlphaScreen, 2 h | Potency, µM (highest dose often 102 µM), hits mostly inhibitors | actives 8.8% (n = 350,000); further: nearly all actives have a fitted effect of over 75% in size
Target sequence (Q96KQ7 913-1193 limits assumed): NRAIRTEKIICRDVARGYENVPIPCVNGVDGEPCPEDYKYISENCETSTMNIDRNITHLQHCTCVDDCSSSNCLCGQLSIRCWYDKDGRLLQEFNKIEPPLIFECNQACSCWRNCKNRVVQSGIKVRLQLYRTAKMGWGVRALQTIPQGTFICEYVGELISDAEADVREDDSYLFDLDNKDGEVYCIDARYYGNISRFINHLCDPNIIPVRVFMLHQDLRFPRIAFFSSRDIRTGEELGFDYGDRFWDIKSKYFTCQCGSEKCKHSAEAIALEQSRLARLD
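Compounds were preincubated with 20 nM G9a for 15 min, after which biotinylated H3K9 peptide (500 nM) and SAM (20 uM) started a 2 h room-temperature reaction. Monomethylated product was quantified by antibody-based AlphaScreen chemiluminescence.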
Sfp PPTase inh: qHTS Assay for Inhibitors of Bacillus subtilis Sfp phosphopantetheinyl transferase (PPTase). Potency, µM, actives largely listed as inhibitors. AID 1490, 2009. 4'-phosphopantetheinyl transferase ffp (Bacillus subtilis), Q9F4F7. actives 3.5% (n = 310,000). Biochemical Sfp PPTase activity, qHTS;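 further: the enzyme is Sfp with the accession as filed and its product quenches rhodamine fluorescence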
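Fluorescence-quenching assay with 15 nM Sfp, 5 uM rhodamine-CoA and 12.5 uM BHQ-2-labelled ybbR peptide in pH 7.6 Hepes/MgCl2 buffer. Enzyme was pre-incubated with compound for 15 min at room temperature. Rate was taken from the 30-min fluorescence change (525/598 nm).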
Numbers stand for hits; - = inactive; ? = inconclusive; . = no result given; [ ] = dose if it differs, or a comment. An excerpt weighted towards active compounds, which were near 11% of everything screened. Unless noted, the call rests on the fitted dose curve; in most records, active means well fitted curve in the direction sought with a large enough effect; inconclusive means small, poorly fitted or top-dose-only effect, or another doubt; inactive means no such curve, though single readings can be large; an effect the other way counts as inactive or inconclusive.

SMILES	Tau fluor counter	Tau fibril ThT	Tau fibril FP	FBPA coupling cs	G9a block	Sfp PPTase inh
Cc1ccc(Nc2nc(C)cs2)cc1	-	-	-	-	35.5µM	22.4µM
COc1ccc(N2CCN(CCCNC(=O)c3nnc(Cc4ccccc4Cl)o3)CC2)cc1	-	?	-	.	12.6µM	.
COCCN1C(=O)C(=O)/C(=C(/O)c2cccc(OC)c2)C1c1ccncc1 (stereo unspecified)	-	-	-	-	50.1µM	-
Cc1cc(-c2n[nH]c(=S)n2/N=C/c2c[nH]c3ccccc23)n[nH]1	-	-	-	-	0.79µM	-
Cc1nn2c(=O)cc(COC(=O)c3ccc(NC(=O)C4CCCCC4)cc3)nc2s1	-	-	-	.	-	.
CCCCOCC(O)CCc1n[nH]c(=S)n1-c1ccccc1 (stereo unspecified)	-	-	-	-	.	?
O=C(O)c1ccc(Cl)c(S(=O)(=O)Nc2ccc3[nH]c(=O)[nH]c3c2)c1	?	14µM	?	-	?	-
NC(=O)CC(NC(=O)Cc1ccc(Br)cc1)c1ccc(N2CCC(N3CCCCC3)CC2)c([N+](=O)[O-])c1 (stereo unspecified)	.	.	.	-	56µM	-
Cn1c(=O)c2c(ncn2CC(=O)OCC(=O)NNC(=O)c2ccc(Cl)cc2)n(C)c1=O	.	.	.	.	-[12.7 µM]	.
COc1ccc(S(=O)(=O)N2CCN(Cc3ccccc3)CC2)c(C)c1	.	.	.	-	.	-
O=C1c2ccccc2COc2ccc(O)cc21	-	?	-	-	-[12.7 µM]	-
CCn1c(SCC(=O)N/N=C(\C)c2ccncc2)nnc1-c1ccc(C)cc1	-	-	-	-	50µM	-
CC(=O)Nc1cccc2c1C(=O)N(c1ccccc1OC(C)=O)C2=O	-	-	-	-	-	-
COc1ccc(NC(=S)NNc2ccc([N+](=O)[O-])cc2S(=O)(=O)Nc2ccc(C)cc2C)cc1	14µM[quencher]	32µM	-	-	10µM	40µM
O=C1/C(=C/c2ccco2)SC(=S)N1C1CCS(=O)(=O)C1 (stereo unspecified)	?	28µM	?	-45	45µM	-
O=S(=O)(Nc1nccs1)c1ccc(Br)cc1	-	-	-	-	-	-
O=C(CSc1nnc(-c2ccc(Cl)cc2)o1)Nc1ccc(F)cc1	-	-	-	.	-	.
Cc1nc2ccc(S(=O)(=O)N3CCCCC3)cc2s1	.	.	.	-	-	-
COc1ccc(S(=O)(=O)Nc2c(C(=O)O)[nH]c3ccccc23)c(OC)c1	-	-	-	-	39.8µM	-
O=C(CSCc1ccccc1Cl)N1CCN(c2ccc(F)cc2)CC1	-	?	-	.	-	.
O=C1C(Nc2ccccc2)=CC(=O)c2ncccc21	?	14µM	?	-	?	?
COc1ccc(-c2cc(=O)oc3cc(O)ccc23)cc1	.	.	.	-	-	-
CCOC(=O)C1=C(Nc2ccc(Cl)cc2)OCC1=O	-	-	-	-	.	-
CC1=NOC2(C1)N(C)c1ccccc1C2(C)C (stereo unspecified)	-	-	-	-	-	-
Cc1c(CC(=O)NCc2ccccc2)c(=O)oc2c(C)c(O)ccc12	-	-	-	.	-	.
SMILES	Tau fluor counter	Tau fibril ThT	Tau fibril FP	FBPA coupling cs	G9a block	Sfp PPTase inh
O=[N+]([O-])c1ccc(N=Cc2sc3ccccc3c2O)cc1	-	0.708µM	-	-	-	-
O=C1c2ccccc2C(Nc2ccc3c(c2)OCCO3)N1c1ccc(Cl)cn1 (stereo unspecified)	?	?	-	-	45µM	-
CSc1ccc(-c2nnn(CC(=O)Nc3sc4c(c3C#N)CCC(C(C)(C)C)C4)n2)cc1 (stereo unspecified)	-	-	-	.	-	.
COc1ccc(NC(=O)c2ccc(-c3ccc([N+](=O)[O-])cc3)o2)cc1	?	1.3µM	-	-31	?	-
CC(=O)c1ccc(S(=O)(=O)Nc2c(C)nn(C)c2C)cc1	.	.	.	.	45µM	.
Cn1c(=O)c2c(nc(SCC(=O)Nc3ccc(F)cc3F)n2Cc2ccccc2)n(C)c1=O	-	-	-	.	?	.
Cc1ccc(CCNC(=O)C2CC(=O)N(CCc3ccc(C)cc3)C2)cc1 (stereo unspecified)	-	-	-	.	-	.
CC(C)OCCCNC(=O)c1sc(=S)n(C)c1N	-	-	-	-	14µM	50µM
Oc1c(Cl)cc(Cl)cc1/C=N/NC(=S)NC1CC2C=CC1C2 (stereo unspecified)	28.2µM[quencher]	?	-	-	-	-
COc1cc2c(cc1OC)C(COc1ccccc1OC)N(C(C)=O)CC2 (stereo unspecified)	.	.	.	-	-	-
Cc1ccc2nc(NCCNC(=O)c3ccccc3)c(C#N)cc2c1	.	.	.	-	.	-
COCC(=O)N1CCC2(CC1)CCN(c1ccncc1)CC2	.	.	.	-	-[12.7 µM]	-
Cc1cccc(OCC(=O)NCC2(N3CCN(C)CC3)CCCCC2)c1	-	-	-	.	-	.
CC(C)(C)c1cn(-c2ccccc2)c(=S)[nH]1	-	-	-	-	7.9µM	-
Cc1ccc(Cl)cc1N1CCN(C(=O)CCC(=O)Nc2ccc3nc(N4CCC(C)CC4)cc(C)c3c2)CC1	?	?	-	.	-	.

High-throughput results: PubChem, National Center for Advancing Translational Sciences (NCATS)
